Results reported in PubChem BioAssay (NCATS).
Records with an inconclusive call do not appear. Calls of active or inactive are those of the source. Calls follow the shape of the dose curve; as a rule, active = well fitted inhibition curve with a large enough effect; inconclusive = small, poorly fitted or top-dose-only effect; inactive = flat fitted curve, though single readings scatter. *1 amine or outer side, *2 acyl side, *3 side chain or, on linkers, in order; H or OH if unused. Where a SMILES comes first, the peptide text is derived from it. Bridges are numbered along the chain shown (N, C = ends). [ ]: non-standard residue; d: D form. The star is where a group is joined. X5 = NC1=N[C@@H]([C@H](N[*:1])C(=O)[*:2])C[C@H](O)N1; ΔAla(Z-3-ureido) = NC(=O)N/C=C(\N)C(=O)O; β3hOrn = NCCC[C@H](N)CC(=O)*; Dap = NC[C@H](N)C(=O)O

What follows are molecules tested against Voltage-gated inwardly rectifying potassium channel KCNH2 (Homo sapiens) (UniProt Q12809) (assay: qHTS Assay for Small Molecule Inhibitors of the Human hERG Channel Activity (AID 588834;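 also: lower thallium flux fluorescence means stronger hERG block; nearly all actives have a fitted effect of over 50% in size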; as to activity change, negative = inhibition: top concentration of the series differs between compounds)). Settings: U2OS BacMam hERG, FluxOR thallium flux fluorescence; series mostly up to 46.1 µM; activity change, negative = inhibition: at the top concentration.
Voltage-gated inwardly rectifying potassium channel KCNH2 (Homo sapiens), sequence (Q12809 whole entry, looked up): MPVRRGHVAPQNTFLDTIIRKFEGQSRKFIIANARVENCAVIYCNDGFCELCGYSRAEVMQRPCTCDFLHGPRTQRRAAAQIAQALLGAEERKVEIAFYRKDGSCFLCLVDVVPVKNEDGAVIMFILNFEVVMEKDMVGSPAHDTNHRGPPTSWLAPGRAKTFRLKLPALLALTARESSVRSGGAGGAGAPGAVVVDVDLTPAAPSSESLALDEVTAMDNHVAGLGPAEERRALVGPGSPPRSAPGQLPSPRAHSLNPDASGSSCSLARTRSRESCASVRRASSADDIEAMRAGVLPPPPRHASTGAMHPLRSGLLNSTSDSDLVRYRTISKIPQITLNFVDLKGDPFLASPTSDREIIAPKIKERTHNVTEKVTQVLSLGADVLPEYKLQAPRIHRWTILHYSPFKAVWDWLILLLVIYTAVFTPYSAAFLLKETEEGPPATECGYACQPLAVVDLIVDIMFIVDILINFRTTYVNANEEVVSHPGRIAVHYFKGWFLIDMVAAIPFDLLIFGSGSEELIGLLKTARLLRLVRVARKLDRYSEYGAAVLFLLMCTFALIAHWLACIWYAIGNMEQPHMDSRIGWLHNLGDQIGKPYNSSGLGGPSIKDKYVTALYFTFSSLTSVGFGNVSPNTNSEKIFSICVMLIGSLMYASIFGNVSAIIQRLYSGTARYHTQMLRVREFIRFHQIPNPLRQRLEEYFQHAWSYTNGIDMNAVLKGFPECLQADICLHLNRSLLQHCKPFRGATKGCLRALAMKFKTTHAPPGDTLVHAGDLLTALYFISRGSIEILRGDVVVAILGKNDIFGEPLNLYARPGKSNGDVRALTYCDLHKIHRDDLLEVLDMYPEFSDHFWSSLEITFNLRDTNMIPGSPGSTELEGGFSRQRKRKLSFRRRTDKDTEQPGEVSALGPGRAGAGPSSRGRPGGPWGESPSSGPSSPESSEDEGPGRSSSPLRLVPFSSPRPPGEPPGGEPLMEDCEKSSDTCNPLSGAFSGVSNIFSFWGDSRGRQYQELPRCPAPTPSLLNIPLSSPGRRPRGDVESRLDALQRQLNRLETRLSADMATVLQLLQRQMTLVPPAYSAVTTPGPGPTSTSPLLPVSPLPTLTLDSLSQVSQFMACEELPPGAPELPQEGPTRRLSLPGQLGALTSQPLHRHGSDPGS
Summary of the method: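 In hERG-transduced U2OS cells, dye-loaded for 1 hr at room temperature in dark, test compounds incubated 10 min at 37 °C before thallium stimulation. AC50 values derived by Hill modelling of concentration-response.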
% is scaled to controls: 0 for no effect and ±100 for the full control effect; potency is read from the fitted curve at half-maximal effect.

Compound | activity change, negative = inhibition | Potency
CC(O)[C@@H]1NC(=O)[C@H](Cc2ccccc2)NC(=O)[C@H](C(C)O)NC(=O)[C@H](CCCCN)NC(=O)[C@H](Cc2c[nH]c3ccccc23)NC(=O)[C@H](Cc2ccccc2)NC(=O)[C@H](Cc2ccccc2)NC(=O)[C@H](CC(N)=O)NC(=O)[C@H](CCCCN)NC(=O)[C@@H](NC(=O)CNC(=O)[C@H](C)N)CSSC[C@@H](C(=O)O)NC(=O)[C@H](CO)NC1=O (stereo partly specified) | 15.5% (inactive) | 
CO[C@H]1C=CO[C@@]2(C)Oc3c(C)c(O)c4c(O)c(cc(O)c4c3C2=O)NC(=O)/C(C)=C\C=C/[C@H](C)[C@H](O)[C@@H](C)[C@@H](O)[C@@H](C)[C@H](OC(C)=O)[C@@H]1C | 13.9% (inactive) | 
CC1CCCC(C)N1NC(=O)c1ccc(Cl)c(S(N)(=O)=O)c1 (stereo unspecified) | -3.38% [at 20.6 µM] (inactive) | 
C[N@+]12CCCC[C@@H]1CCC(=C(c1cccs1)c1cccs1)C2 |  | 2240 nM (active)
CNCC(O)c1ccc(OC(=O)C(C)(C)C)c(OC(=O)C(C)(C)C)c1 (stereo unspecified) | -7.91% [at 20.6 µM] (inactive) | 
NC(Cc1ccccc1)C(=O)O (stereo unspecified) | 12.1% (inactive) | 
CC(C)(C)c1ccc(CN2CCN(C(c3ccccc3)c3ccc(Cl)cc3)CC2)cc1 (stereo unspecified) |  | 2820 nM (active)
CC1(C)C(\C=C/C=C\C=C/C=C2/N(CCCCS(=O)(=O)O)c3ccc4ccccc4c3C2(C)C)=[N+](CCCCS(=O)(=O)[O-])c2ccc3ccccc3c21 | 0.325% (inactive) | 
CCOC(=O)Oc1c(OC)cc(C(=O)O[C@@H]2C[C@@H]3CN4CCc5c([nH]c6cc(OC)ccc56)[C@H]4C[C@@H]3[C@H](C(=O)OC)[C@H]2OC)cc1OC |  | 2240 nM (active)
C[C@H]1[C@@H](OC(=O)CCC(=O)O)O[C@@H]2OC3(C)CC[C@H]4[C@H](C)CC[C@@H]1[C@@]24OO3 | 3.74% (inactive) | 
CC1(C)[C@@H]2CC[C@@]1(C)[C@H](OC(=O)CSC#N)C2 | -1.84% (inactive) | 
CC1(C)[C@H]2CC[C@]1(C)[C@H](O)C2 | 29% (inactive) | 
CC(C)C[C@H](NC(=O)[C@@H](COC(C)(C)C)NC(=O)[C@H](Cc1ccc(O)cc1)NC(=O)[C@H](CO)NC(=O)[C@H](Cc1c[nH]c2ccccc12)NC(=O)[C@H](Cc1cnc[nH]1)NC(=O)[C@@H]1CCC(=O)N1)C(=O)N[C@@H](CCCN=C(N)N)C(=O)N1CCC[C@H]1C(=O)NNC(N)=O | 15.7% (inactive) | 
CCCCCCCCCCCCCCCC(=O)OC[C@@H](O)[C@H]1OC[C@H](O)[C@H]1O | 11% (inactive) | 
CC(C)[C@@H]1CC[C@@H](C)C[C@H]1OC(=O)c1ccccc1O | 5.36% (inactive) | 
NCCC[C@H](N)CC(=O)N[C@H]1CNC(=O)[C@H]([C@H]2C[C@H](O)NC(N)=N2)NC(=O)/C(=C/NC(N)=O)NC(=O)[C@H](CO)NC(=O)[C@H](CO)NC1=O (β3hOrn-[Dap]SS[ΔAla(Z-3-ureido)][X5]; lactam 1-C) | 21.1% (inactive) | 
C=C1[C@H](CO)[C@@H](O)C[C@@H]1n1cnc2c(=O)[nH]c(N)nc21 | -0.589% (inactive) | 
CN1CCN(C(c2ccccc2)c2ccc(Cl)cc2)CC1 (stereo unspecified) |  | 5620 nM (active)
CCC(Oc1ccccc1)C(=O)N[C@@H]1C(=O)N2[C@@H]1SC(C)(C)[C@@H]2C(=O)O (stereo partly specified) | 13.4% (inactive) | 
C[C@@H]1C/C=C/C=C/C=C/C=C/[C@H](O[C@@H]2O[C@H](C)[C@@H](O)[C@H](N)[C@@H]2O)C[C@@H]2O[C@](O)(C[C@@H](O)C[C@H]3O[C@@H]3/C=C/C(=O)O1)C[C@H](O)[C@H]2C(=O)O | -11.6% (inactive) | 
C[C@@H]1O[C@@H](OC[C@H]2O[C@@H](Oc3c(-c4ccc(OCCO)c(OCCO)c4)oc4cc(OCCO)cc(O)c4c3=O)[C@H](O)[C@@H](O)[C@@H]2O)[C@H](O)[C@H](O)[C@H]1O | -0.235% (inactive) | 
CN[C@@H]1[C@@H](O[C@H]2O[C@H](CO)[C@@H](N)[C@H](O)[C@H]2O)O[C@H]2C[C@@H](N)[C@@H](O[C@H]3[C@H](O)[C@@H](O)[C@H](N)C[C@@H]3N)O[C@@H]2[C@@H]1O | 2.33% [at 20.6 µM] (inactive) | 
CC(C)CCC[C@@H](C)[C@H]1CC(=O)C2=C3CC[C@H]4C[C@@H](O)CC[C@]4(C)[C@H]3CC[C@@]21C | -27.1% (inactive) | 
CCCCCCCCCCCCCCCC(=O)OC[C@H](COP(=O)([O-])OCC[N+](C)(C)C)OC(=O)CCCCCCCCCCCCCCC | 0.775% (inactive) | 
CC(C)CN(C[C@@H](OP(=O)(O)O)[C@H](Cc1ccccc1)NC(=O)O[C@H]1CCOC1)S(=O)(=O)c1ccc(N)cc1 | 22.9% (inactive) | 
CCN1\C(=C/C=C/C=C/c2sc3ccccc3[n+]2CC)Sc2ccccc21 |  | 11200 nM (active)
